Compounds without any hit were thinned out: in the full panel of roughly 83,000, 20% have a hit.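 Treatment: one concentration, 48 hours, 96-well format. Scoring: percent growth, with anything below 10 considered active.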 Values without a mark were called inactive. Activity calls are given as the source filed them.
Tests used:
Assay in all cases: NCI-60 one-dose screen, 48 h (100 = growth as untreated, 0 = no growth, -100 = all killed)
Conditions in all cases: 10 µM unless noted
T-47D breast = system: T-47D breast
MDA-MB-435 melanoma = system: MDA-MB-435 melanoma
SW-620 colon = system: SW-620 colon
MCF7 breast = system: MCF7 breast
HCT-116 colon = system: HCT-116 colon
HCC-2998 colon = system: HCC-2998 colon
KM12 colon = system: KM12 colon
BT-549 breast = system: BT-549 breast

Compound	growth (T-47D breast)	growth (MDA-MB-435 melanoma)	growth (SW-620 colon)	growth (MCF7 breast)	growth (HCT-116 colon)	growth (HCC-2998 colon)	growth (KM12 colon)	growth (BT-549 breast)
CCN(CC)CCOc1ccc(C(=C(C)Cc2ccc(OC)cc2)c2ccc(OCCN(CC)CC)cc2)cc1	64.2%	-66.1% (active)	-6.4% (active)	-33.8% (active)	16.3%	44.8%	48.6%	
O=C1Nc2ccccc2/C1=N\c1nnc(-c2ccccc2)o1	77.9%	102%		66.3%	103%	111%	96.7%	105%
NC(=O)c1c(NC(=O)c2ccc(C(F)(F)F)cc2)sc2c1CCC(=O)C2	-28.9% (active)	-8.14% (active)	-17.5% (active)	5.66% (active)	3.88% (active)	32.3%	3.34% (active)	
Cc1ccc(C(=O)Nc2ccc(CNCCN3CCNCC3)c(C(F)(F)F)c2)cc1C#Cc1cnc2cccnn12	3.12% (active)	-76.2% (active)	-11.1% (active)	-82.9% (active)	-58.5% (active)	3.91% (active)	-45.6% (active)	
Cc1ccc(C(=O)Nc2ccc(CNCCN3CCOCC3)c(C(F)(F)F)c2)cc1C#Cc1cnc2cccnn12	4.34% (active)	-28% (active)	14.1%	6.79% (active)	2.51% (active)	6.09% (active)	1.77% (active)	
Fc1ccc2nc(-c3cnn4cccnc34)sc2c1	44.2%	108%	93.7%	26.7%	88.8%	83%	79.8%	
O=C(CSc1cc[n+](CCCCO)c2ccccc12)n1ccc2ccccc21	96.6%	107%	99%	94.6%	99.6%	113%	96.9%	
CCCC[n+]1ccc(SCC(=O)n2ccc3ccccc32)c2ccccc21	73.3%	101%	102%	83%	93.1%	109%	92.5%	
CC(=C(c1ccc(OCCN(C)C)cc1)c1ccc(OCCN(C)C)cc1)c1ccc(Cl)cc1	-53.7% (active)	-82.8% (active)	-71.5% (active)	-77.6% (active)	-65.1% (active)	-87.7% (active)	-65.2% (active)	
CCOC(=O)c1ccc(NC2=C(Cl)C(=O)c3nc(C)ccc3C2=O)cc1	-0.935% (active)	21.6%	-19.6% (active)	-14.5% (active)	7.29% (active)	80.3%	50.8%	
CCOC(=O)c1c(NC(=O)c2ccc(C(F)(F)F)cc2)sc2c(CN3CCN(C)CC3)c(O)ccc12	-35% (active)	-61.5% (active)	-71.2% (active)	-79.5% (active)	-92.5% (active)	-74.9% (active)	-21.2% (active)	
NS(=O)(=O)c1ccc(Nc2nc(N/N=C/C=C/c3ccccc3)nc(Nc3ccccc3)n2)cc1	18.9%	51.6%		16%	29.5%	38.3%	55.4%	65.9%
CCCNNC(=O)c1ccc(-c2ccc(NC(=O)CCCCCCC(=O)N[C@H](C(=O)N3C[C@H](O)C[C@H]3C(=O)N[C@@H](C)c3ccc(-c4scnc4C)cc3)C(C)(C)C)cc2)cc1	9.23% (active)	8.72% (active)		12%	7.95% (active)	19.4%	26.7%	50.5%
COc1ccc(C2c3[nH]c4ccc(Cl)cc4c3CCN2c2oc(CO)nc2C#N)cc1 (configuration not stated)	43.1%	15.2%	32.9%		32.1%	57%	23.4%	
Cc1ccc(OCc2occc2C(=O)N2CCOCC2)cc1	93.1%	100%		85.6%	105%	103%	107%	117%
C#Cc1cc(C(=O)Nc2ccc(CNCCN3CCOCC3)c(C(F)(F)F)c2)ccc1C	82.1%	94.9%	97.5%	83.5%	90.2%	102%	96.2%	
CN(C)S(=O)(=O)c1ccc(-c2nc(C(Cl)Cl)nc3cc(-c4ccccc4)nn23)cc1	89.5%	81.6%	49.6%	72%	72.3%	100%	74%	
C/C(=C(\c1ccc(O)cc1)c1ccc(OCCN2CCCCCC2)cc1)c1ccc(Cl)cc1	-71.9% (active)	-73.9% (active)		-81.1% (active)	-31.7% (active)	-88.2% (active)	-96.1% (active)	-71.8% (active)
COc1ccc(OC)c(CCn2cncc2-c2c[nH]c3ccc(Cl)cc23)c1	20.1%	12.8%	43.4%	21.6%	34.5%	72.4%	40.6%	
